From PubChem BioAssay (NCI)
About 83,000 compounds went through this panel and 20% of them were active in at least one assay; those are over-represented in the sample as a whole.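 Plates (96-well) were seeded with cells, treated with compound at one concentration, and incubated for 48 hours before percent growth was determined.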 Values without a mark were called inactive. The source made the active and inactive calls. Rule for the calls: active = growth percent below 10; inactive = the rest.

Assays:
Test in all cases: NCI-60 one-dose screen, 48 h (100 = growth as untreated, 0 = no growth, -100 = all killed)
[1] = tested on: EKVX NSCLC; conditions: 10 µM unless noted
[2] = tested on: SN12C renal; conditions: 10 µM unless noted
[3] = tested on: UO-31 renal; conditions: 10 µM unless noted
[4] = tested on: TK-10 renal; conditions: 10 µM unless noted
[5] = tested on: ACHN renal; conditions: 10 µM unless noted
[6] = tested on: CAKI-1 renal; conditions: 10 µM unless noted
[7] = tested on: A498 renal; conditions: 10 µM unless noted
[8] = tested on: CCRF-CEM leukemia; conditions: 10 µM unless noted
[9] = tested on: MOLT-4 leukemia; conditions: 10 µM unless noted
[10] = tested on: SR leukemia; conditions: 10 µM unless noted
[11] = tested on: RPMI-8226 leukemia; conditions: 10 µM unless noted
[12] = tested on: OVCAR-8 ovarian; conditions: 10 µM unless noted
[13] = tested on: OVCAR-5 ovarian; conditions: 10 µM unless noted
[14] = tested on: OVCAR-4 ovarian; conditions: 10 µM unless noted
[15] = tested on: SK-OV-3 ovarian; conditions: 10 µM unless noted
[16] = tested on: IGROV1 ovarian; conditions: 10 µM unless noted
[17] = tested on: OVCAR-3 ovarian; conditions: 10 µM unless noted
[18] = tested on: HS 578T breast; conditions: 10 µM
[19] = tested on: NCI/ADR-RES ovarian; conditions: 10 µM unless noted
[20] = tested on: SK-MEL-2 melanoma; conditions: 10 µM

Structure (SMILES)	growth [1]	growth [2]	growth [3]	growth [4]	growth [5]	growth [6]	growth [7]	growth [8]	growth [9]	growth [10]	growth [11]	growth [12]	growth [13]	growth [14]	growth [15]	growth [16]	growth [17]	growth [18]	growth [19]	growth [20]
CCOc1cccc(/C=N/NC(=O)c2ccccc2Nc2ccnc(C(F)(F)F)c2)c1O	10.6%	27.2%	-15.1% (active)	23.5%	5.76% (active)	4.57% (active)	-10.8% (active)	-37.3% (active)	-10.9% (active)	-20.1% (active)	-19.7% (active)	20.7%	13%	25%	8.43% (active)	-13.8% (active)	31.5%	39.2%	-0.31% (active)	
Clc1ccc(Nc2nccc(Nc3ccc4[nH]ncc4c3)n2)cc1	66.7%	51.6%	17.4%	61.6%	47.4%	52.3%	39.1%	5.15% (active)	23%	2.66% (active)	18.3%	22.1%	64.9%	49.3%	88.4%	46.9%	52.1%	61.5%	38.9%	
CC1(C)NC(=O)c2[nH]c3c(Cl)c(Cl)ccc3c2C1C#N (configuration not stated)	67.2%	89.5%		63.2%	78.6%	49.8%		70.3%	62%	67.5%	69.6%	89.2%	85.2%	60.7%	100%	100%	82.4%		85%	80.6%
C=C1CC[C@@H]2[C@](C)(COC(C)=O)[C@H](OC(C)=O)CC[C@@]2(C)[C@@H]1C/C=C1/C(=O)OC[C@H]1OC(C)=O	103%	33.4%	62.8%	16.9%	19.5%	81.5%	90.6%	-11.4% (active)	-6.05% (active)	5.73% (active)	14.1%	27.1%	53.7%	66.5%	101%	103%	-21.3% (active)	100%	25%	
COc1cc2cc(NCc3ccc(Cl)cc3)nc(C)c2cc1OC	64.9%	42%	41.4%	44.9%	54.8%	59.8%	26%	27.9%	27.6%	18.7%	14.3%	40.9%	41.2%	82.3%	68%	43%	49.4%	70.5%	33.6%	
COc1cc(NCCCN)c2ncccc2c1	105%	84.7%	63.4%	84.8%	97.2%	97.2%	56.9%	92.5%	91.5%	68.5%	38.5%	82.1%	93.2%	84.1%	89.1%	95.7%	93.3%	92.2%	85.7%	
CC(C)(C)CC(C)(C)Nc1c(-c2c(O)c3ccccc3oc2=O)nc2c(Cl)cc(C(F)(F)F)cn12	97.3%	91.6%	70.7%	96.4%	97.3%	87.6%	62%	89.1%	82.6%	104%	99.2%	102%	109%	100%	93%	90.4%	112%	103%	108%	
Cc1oc2c(C(=O)N/N=C\c3ccc(O)cc3O)c[nH]c2c1C	26.6%	44.5%	-0.347% (active)	6.21% (active)	-7.76% (active)	1.53% (active)	44.6%	23.9%	8.56% (active)	8.4% (active)	25.3%	13.7%	30.7%	10.8%	20.6%	24.1%	-16% (active)	58.2%	1.19% (active)	
CCCCn1c(C)nc2cc(Nc3nc(N4CCCCC4)nc4nc[nH]c34)ccc21	52.5%	49.6%	28.1%	57.2%	36.8%	31.1%	34.3%	46.6%	9.09% (active)	31.2%	40.3%	30.1%	50.1%	19%	66.5%	30.8%	37.7%	43.8%	35%	
Cc1cc(NCC(=O)Nc2ccc(-c3nc4ccccc4s3)cc2)no1	108%	102%	77%	92.1%	111%	104%	89.7%	53.7%	46.7%	69.9%	98.4%	96.4%	119%	111%	120%	88.5%	99.3%	101%	103%	
Cc1cc(C)n(CC(=O)Nc2ccc(-c3nc4ccccc4s3)cc2)n1	108%	102%	83.8%	106%	114%	102%	94.6%	98.5%	84%	99.4%	97.2%	99.7%	105%	97.8%	114%	97.4%	101%	113%	103%	
CC(=O)OC(C(=O)c1ccccc1)c1ccccc1 (configuration not stated)	109%	94.6%	75.6%	94.6%	101%	91.7%	95.9%	104%	102%	106%	105%	98%	102%	97.8%	94.1%	105%	121%	125%	107%	
Clc1ccc(C(Cn2ccnc2)OCc2ccsc2Cl)c(Cl)c1 (configuration not stated)	48.4%	65.6%	25.8%	71.6%	56.9%	42.4%	49.8%	43.4%	17.3%	17.3%	37.6%	57.2%	68.9%	52.7%	70.7%	40.9%	55.7%	30.8%	23.1%	
O=[N+]([O-])c1cc(Br)cc2c1[nH]c1ccc(Br)cc12	60.2%	82.7%	25.5%	52.8%	32.9%	51.4%	76.2%	65.2%	77.1%	77.2%	78.2%	57.7%	80.4%	-26.5% (active)	34.5%	36.6%	43.3%	65.4%	70.4%	
CC(C)(C)c1ccc(Cn2cc(CSc3nc4ccccc4s3)nn2)cc1	98.3%	90.8%	65.2%	88.7%	97.2%	82.9%	87%	95%	95.7%	98.7%	97.2%	92%	94.4%	97.5%	96.6%	90.7%	107%	93.7%	92.8%	
C=CCCCOC1[C@H](OCc2ccccc2)C(OCc2ccccc2)C(OC)O[C@@H]1CNC(=O)c1cccc(I)c1 (some centres not stated)	36.3%	38.7%	35.4%	64.5%	32.9%	38.3%	71.2%	13.8%	20.4%	26.7%	8.34% (active)	51.8%	69%	22.6%	45.5%	43.2%	50.1%	79.7%	25.9%	
